Assay results taken from article PMC9911399, “Two distinct binding modes provide the RNA-binding protein RbFox with extraordinary sequence specificity”.
Numbering of substitutions follows the chain as printed; changes in the protein carry UniProt numbers. Whole data set: some 16,000 sequences, median “ka relative to ugcaugu” near 0.0091, cut for the highest 2% near 0.032. Shown is part of a subset that was picked to be rich in the highest values.

T1: RBFOX1 RRM (Homo sapiens, UniProt Q9NWB1 109-208)
T1 sequence: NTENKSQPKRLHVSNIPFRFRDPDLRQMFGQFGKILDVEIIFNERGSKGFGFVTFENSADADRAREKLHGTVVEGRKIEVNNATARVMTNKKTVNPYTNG

B1: CAUAACG (DNA:RNA)
RNA: GGGAGACCGGAAUUCAGAUUGUCCCAUAACGUUAAAUCCCGUCGUAGCCACCA
DNA 1: CAATCTGAATTCCGGTCTCCC
DNA 2: TGGTGGCTACGACGGGATT
B2: UGUGGGC (DNA:RNA)
RNA: B1 RNA with C25U, A26G, A28G, A29G, C30G, G31C
DNA 1: CAATCTGAATTCCGGTCTCCC
DNA 2: TGGTGGCTACGACGGGATT
B3: UGGGGGC (DNA:RNA)
RNA: GGGAGACCGGAAUUCAGAUUGUCCUGGGGGCUUAAAUCCCGUCGUAGCCACCA
DNA 1: CAATCTGAATTCCGGTCTCCC
DNA 2: TGGTGGCTACGACGGGATT
B4: UGGGCUG (DNA:RNA)
RNA: B3 RNA with G29C, G30U, C31G
DNA 1: CAATCTGAATTCCGGTCTCCC
DNA 2: TGGTGGCTACGACGGGATT
B5: CACUUGC (DNA:RNA)
RNA: B1 RNA with U27C, A28U, A29U, C30G, G31C
DNA 1: CAATCTGAATTCCGGTCTCCC
DNA 2: TGGTGGCTACGACGGGATT
B6: AUAUGCA (DNA:RNA)
RNA: B1 RNA with C25A, A26U, U27A, A28U, A29G, G31A
DNA 1: CAATCTGAATTCCGGTCTCCC
DNA 2: TGGTGGCTACGACGGGATT
B7: CGAUGCC (DNA:RNA)
RNA: B3 RNA with U25C, G27A, G28U, G30C
DNA 1: CAATCTGAATTCCGGTCTCCC
DNA 2: TGGTGGCTACGACGGGATT
B8: ACAUGCG (DNA:RNA)
RNA: B1 RNA with C25A, A26C, U27A, A28U, A29G
DNA 1: CAATCTGAATTCCGGTCTCCC
DNA 2: TGGTGGCTACGACGGGATT
B9: GGAUGCC (DNA:RNA)
RNA: B3 RNA with U25G, G27A, G28U, G30C
DNA 1: CAATCTGAATTCCGGTCTCCC
DNA 2: TGGTGGCTACGACGGGATT
B10: GUAUGCA (DNA:RNA)
RNA: B1 RNA with C25G, A26U, U27A, A28U, A29G, G31A
DNA 1: CAATCTGAATTCCGGTCTCCC
DNA 2: TGGTGGCTACGACGGGATT
B11: GUAUGCC (DNA:RNA)
RNA: B3 RNA with U25G, G26U, G27A, G28U, G30C
DNA 1: CAATCTGAATTCCGGTCTCCC
DNA 2: TGGTGGCTACGACGGGATT
B12: GGAUGCG (DNA:RNA)
RNA: B1 RNA with C25G, A26G, U27A, A28U, A29G
DNA 1: CAATCTGAATTCCGGTCTCCC
DNA 2: TGGTGGCTACGACGGGATT
B13: CCAUGCC (DNA:RNA)
RNA: B1 RNA with A26C, U27A, A28U, A29G, G31C
DNA 1: CAATCTGAATTCCGGTCTCCC
DNA 2: TGGTGGCTACGACGGGATT
B14: GCAUGCC (DNA:RNA)
RNA: B3 RNA with U25G, G26C, G27A, G28U, G30C
DNA 1: CAATCTGAATTCCGGTCTCCC
DNA 2: TGGTGGCTACGACGGGATT
B15: GCAUGCG (DNA:RNA)
RNA: B1 RNA with C25G, A26C, U27A, A28U, A29G
DNA 1: CAATCTGAATTCCGGTCTCCC
DNA 2: TGGTGGCTACGACGGGATT
B16: GCAUCCC (DNA:RNA)
RNA: B1 RNA with C25G, A26C, U27A, A28U, A29C, G31C
DNA 1: CAATCTGAATTCCGGTCTCCC
DNA 2: TGGTGGCTACGACGGGATT
B17: GGAUGCA (DNA:RNA)
RNA: B3 RNA with U25G, G27A, G28U, G30C, C31A
DNA 1: CAATCTGAATTCCGGTCTCCC
DNA 2: TGGTGGCTACGACGGGATT

Target: T1, RBFOX1 RRM
Assay: EMSA; HiTS-Eq, 1 nM pool, 10 min; buffer printed only for the single-RNA assays: 10 mM Tris pH 7.5, 150 mM NaCl, 3.4 mM EDTA, 0.001% NP-40, 30 C
Settings: tags: His6 N-terminal (pET28a); label: 5' 32P
Method in brief: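 Purified RbFox RRM (wild type or mutant) was equilibrated for 10 min in 50 µL with 1 nM of a 5′-radiolabelled pool of RNA with 7 randomized nucleotides, its flanks annealed to DNA oligonucleotides, across increasing protein concentrations. Free RNA was separated by 8% native PAGE, excised, reverse-transcribed, PCR-barcoded and sequenced on an Illumina HiSeq 2500. Relative association constants came from read-count changes of each variant against the control reaction, normalised to the cognate motif.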

| Binder | binding signal |
| --- | --- |
| B1 | 0.00316 KA relative to UGCAUGU |
| B2 | 0.0102 KA relative to UGCAUGU |
| B3 | 0.014 KA relative to UGCAUGU |
| B4 | 0.039 KA relative to UGCAUGU |
| B5 | 0.00965 KA relative to UGCAUGU |
| B6 | 0.0145 KA relative to UGCAUGU |
| B7 | 0.012 KA relative to UGCAUGU |
| B8 | 0.00768 KA relative to UGCAUGU |
| B9 | 0.0339 KA relative to UGCAUGU |
| B10 | 0.0319 KA relative to UGCAUGU |
| B11 | 0.0139 KA relative to UGCAUGU |
| B12 | 0.0222 KA relative to UGCAUGU |
| B13 | 0.00772 KA relative to UGCAUGU |
| B14 | 0.829 KA relative to UGCAUGU |
| B15 | 0.916 KA relative to UGCAUGU |
| B16 | 0.0182 KA relative to UGCAUGU |
| B17 | 0.0274 KA relative to UGCAUGU |
